Assay outcomes: PubChem BioAssay, National Center for Advancing Translational Sciences (NCATS)
Only some compounds are listed: those with a hit (about 2.4% of all), similar ones and a draw of the others.
D2 antagonist: D2 dopamine receptor (human) antagonism; HEK293 TREx D2 cells, calcium flux, dopamine EC80; inhibition, % at 10 µM; 2% of 340,000 active; AID 485344; in the data active = inhibition above about 30%; inactive = below that, where a call was filed; note: 0% is about no effect
Target sequence (P14416 whole entry, looked up): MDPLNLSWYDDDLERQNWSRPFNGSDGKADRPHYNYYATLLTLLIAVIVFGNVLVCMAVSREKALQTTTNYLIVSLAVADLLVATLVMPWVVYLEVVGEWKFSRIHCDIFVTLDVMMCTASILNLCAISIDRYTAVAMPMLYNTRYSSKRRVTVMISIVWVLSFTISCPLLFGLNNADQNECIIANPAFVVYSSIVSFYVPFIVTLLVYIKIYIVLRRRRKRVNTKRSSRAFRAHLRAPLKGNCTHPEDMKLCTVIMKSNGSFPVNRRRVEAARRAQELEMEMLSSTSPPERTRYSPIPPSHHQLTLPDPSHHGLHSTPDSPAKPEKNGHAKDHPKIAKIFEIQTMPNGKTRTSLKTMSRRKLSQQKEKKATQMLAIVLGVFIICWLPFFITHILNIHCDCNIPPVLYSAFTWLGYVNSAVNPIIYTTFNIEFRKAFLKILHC
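Inhibition of EC80 dopamine-driven calcium flux, recorded kinetically, defines activity here; cells are a tetracycline-induced HEK293 T-REx line expressing force-coupled D2.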
D2 ag-1: human D2 receptor agonism in beta-arrestin assay; P14416; AID 624465; 0.084% of 360,000 active; DiscoveRx PathHunter D2 beta-arrestin, luminescence, 90 min; 100% = 57 uM dopamine signal; activation, % (test concentration not listed); in the data active = activation above about 40%
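Agonist mode: compounds alone added to overnight-plated D2 PathHunter cells for 90 min at 37 C, with 57 uM final dopamine (EC100) defining full response. Beta-arrestin recruitment detected by chemiluminescent reagent, read after 1 h at ambient temperature.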
D2 ag-2: agonists of human D2 dopamine receptor; P14416; HEK293 T-REx D2 cells, calcium flux agonist mode; activation, % at 2 µM; 0.53% of 340,000 active; AID 485358;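 active = activation over 3 SD above normal in the single-dose calcium agonist read, cut at about 30% in these data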; note: 0% is about no effect
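Tetracycline-induced HEK293 Trex cells with D2 receptor force-coupled to calcium signaling, plated overnight at 30 C and loaded with no-wash calcium dye. Calcium flux read kinetically for 180 s after compound addition; responses flag agonists.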
D2 PAM-1: positive allosteric modulators of human D2 dopamine receptor; P14416; HEK293 T-REx D2, calcium flux, EC20 dopamine potentiation; potentiation, % at 10 µM; 0.34% of 340,000 active;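 active = potentiation over 3 SD above the plate norm, cut at about 30% in these data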; note: 0% is about no effect
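Using a no-wash calcium dye in inducible, force-coupled HEK293 Trex cells expressing D2, we tracked fluorescence each second for 180 s after compound, then for 180 s after EC20 dopamine to detect augmented signalling.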
D2 PAM-2: positive allosteric modulators of human D2 dopamine receptor; AID 624464; potentiation, % (test concentration not listed); DiscoveRx D2 beta-arrestin cells, luminescence, 90 min; 100% = 57 uM dopamine signal; 0.23% of 360,000 active; P14416; in the data active = potentiation above about 50%
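D2 cells co-treated with compound plus 50 nM dopamine (EC20) for 90 min at 37 deg C to detect potentiation. Beta-arrestin recruitment was read as enzyme-fragment luminescence after 1 h at ambient temperature. Full response was set by 57 uM dopamine.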
An asterisk follows results filed as active; x = no result shown.

SMILES	D2 antagonist	D2 ag-1	D2 ag-2	D2 PAM-1	D2 PAM-2
COc1ccc(Cl)cc1NC(=O)CSc1nnc(CN2CCOCC2)n1-c1ccc(Cl)cc1	76*	-2	1	-24	-24
COc1cccc(CNC(=O)CCC2CCCN(C/C=C/c3ccccc3OC)C2)c1 (centres undefined)	32*	-2	1	-17	-32
Cc1ccc(NC(=O)CCNC(=O)c2ccco2)cc1Cl	36*	-4	0	-1	-5
CN(C1CCS(=O)(=O)C1)S(=O)(=O)c1ccccc1 (centres undefined)	1	4	-1	16	-2
Oc1ccc(C[C@@H]2CNC(=S)N2CCc2cc(C(F)(F)F)cc(C(F)(F)F)c2)cc1	-7	2	0	0	-12
C/C(=N\Nc1nc(C)cc(=O)[nH]1)C1CC1	-4	-3	-1	14	-1
Cc1cc(C[n+]2cc(Br)ccc2N)c2ncccc2c1	32*	-2	0	3	-16
Cc1ccc(-c2[nH]c(-c3ccc(Cl)cc3)nc2SCC(=O)NCC2CCCO2)cc1 (centres undefined)	61*	-2	4	-20	-11
COc1nc(/C(N)=N/O)nc(N2CCCCC2)n1	0	-2	1	1	2
Cn1c(=O)c2c(nc(N3CCN(c4ccc([N+](=O)[O-])cc4)CC3)n2C)n(C)c1=O	34*	-19	0	3	-5
COc1ccc(NC(=S)NCCc2ccccc2)c(C)c1	1	-2	-1	-3	3
COc1ccc(CCNC(=O)CSc2nc3[nH]c(=O)cc(O)c3s2)cc1	44*	-1	0	-10	-7
O=C(NNC(=O)c1sccc1-n1cccc1)c1ccc(Cl)cc1	36*	-2	0	4	9
Cc1ccc(OC(=O)c2cccc(S(=O)(=O)N3CCN(C)CC3)c2)c(Br)c1	6	-3	0	-2	8
Cc1ccc(C(=O)NNC(=O)c2cc(OCC(F)(F)F)ccc2OCC(F)(F)F)cc1	32*	-5	x	2	-15
O=C(Nc1nnc(S(=O)(=O)N2CCCC2)s1)c1ccccc1F	-2	-4	0	-1	-9
CCCN1CC23C=CC(O2)C(C(=O)O)C3C1=O (centres undefined)	48*	-2	1	6	-2
CN(CC(=O)Nc1ccc(F)cc1)C(=O)CSc1ccc2c(c1)OCCO2	9	-2	0	-16	-2
CCN1C(=S)SC(=O)C1=C1C=C(C)N(Cc2ccco2)C(C)=C1	x	-5	x	8	-15
Cc1cc(C)c(C)c(OCCCCN2CCCCC2)c1	55*	6	0	-36	-26
COc1c2ccc(C(=O)NCc3cc(C(F)(F)F)cc(C(F)(F)F)c3)cc2nn1C	41*	0	0	-9	-9
O=C(c1ccco1)N1CCN(C(=O)c2[nH]c(C(F)(F)F)nc2-c2ccccc2)CC1	x	3	x	x	2
CN(C)C(CNC(=O)CCC(=O)c1ccc(Br)cc1)c1ccccc1 (centres undefined)	5	-2	-1	2	-7
COCCN(C(=O)Cc1coc2cc(C)c(C)cc12)c1c(N)n(Cc2ccccc2)c(=O)[nH]c1=O	4	0	0	1	-6
CC1=C(C)CC(C(=O)c2ccc(C)cc2)C(C(=O)O)C1 (centres undefined)	5	-2	-1	0	-9
SMILES	D2 antagonist	D2 ag-1	D2 ag-2	D2 PAM-1	D2 PAM-2
COc1ccc(CCNC(=S)NCCc2ccc(OC)c(OC)c2)cc1OC	1	-1	-1	7	-5
O=C1CCCCCN1Sc1ccccc1	x	-5	x	x	-9
Cc1cccc(N2CCN(C(=O)CNC(=O)c3ccccc3)CC2)c1C	33*	0	-1	13	-6
O=c1c2c([N+](=O)[O-])cc([N+](=O)[O-])cc2sn1Cc1ccccc1	x	-7	x	x	8
Cc1c(C)n(O)c2ccc3nonc3c12	41*	-2	1	9	1
CC(=O)c1cccc(NC(=O)NCCc2c[nH]c3ccccc23)c1	-6	-1	-1	-6	-10
CS(=O)(=O)Nc1ccc2[nH]c(=O)[nH]c2c1	-1	0	1	-2	0
CCCCN(C(=O)C1CC(=O)N(c2ccc(C)cc2)C1)c1c(N)n(CCC)c(=O)[nH]c1=O (centres undefined)	38*	-5	0	-6	-26
CCSc1nc2n(n1)C(c1cccc(F)c1)C1=C(CCCC1=O)N2 (centres undefined)	-11	-1	-1	13	-2
c1cnc(NCCSSCCNc2ncccn2)nc1	x	-3	x	x	-13
CCOC(=O)NC(Cc1c[nH]c2ccccc12)C(=O)NCCc1ccc(S(N)(=O)=O)cc1 (centres undefined)	-2	13	-1	4	5
CCCCCCn1c(-c2ccco2)nc2oc3cc(OC)ccc3c(=O)c2c1=O	-4	-1	-1	30*	-9
Cc1ccc(-c2c[n+](Cc3ccc(Cl)cc3)c3n2CCC3)cc1	-13	-6	-1	-27	-18
O=C(Cc1ccccc1)Nn1c(O)c(/C=C2\C=Nc3ccccc32)sc1=S	-13	-2	34*	-3	-13
CNC(=O)c1ccc(NC(=O)C2CCN(S(=O)(=O)c3cccc(C(F)(F)F)c3)CC2)cc1	30*	1	1	-2	14
COc1ccc(/C(N)=N/OC(=O)c2cccs2)cc1OC	2	42*	0	5	71*
FC(F)(F)c1ccccc1Cc1c(-c2ccco2)nc2ccc(Cl)cn12	x	-4	x	x	-7
O=C(CSc1nnc(Cc2cccs2)n1-c1ccccc1)NCc1ccc2c(c1)OCO2	-10	-1	-1	3	-10
CC(C)N(C(=O)/C=C/c1cccc([N+](=O)[O-])c1)C(C)C	24	-1	1	19	-9
Cc1c(NC(=O)COc2ccc3ccccc3c2)c(=O)n(-c2ccccc2)n1C	7	-3	0	35*	-3
COc1ccc(-c2cc3nc(C)cc(N4CC(C)CC(C)C4)n3n2)cc1 (centres undefined)	-16	-1	0	40*	-2
CC1=C(C(N)=O)C(c2cccc(Br)c2)n2nc(SCc3ccccc3Cl)nc2N1 (centres undefined)	x	x	1	5	x
O=C(COC(=O)CC1SC(N2CCCC2)=NC1=O)Nc1ccc(Br)cc1 (centres undefined)	31*	-4	-1	6	-13
CC1CCN(C(=O)COC(=O)c2cccc(S(=O)(=O)N(C)c3ccccc3)c2)CC1	43*	2	5	1	5
O=C1CCCN1Cc1ccccc1	30*	-6	0	1	-6
